Experimental findings from paper PMC4336329 (PLoS ONE, 2015) are described below.

The whole screen tested about 310,000 compounds, of which about 14,000 (4.5%) showed an effect of 50% or more. Effects have a minus sign here. What follows is part of a selection rich in strong results, with near analogues and random picks from the rest.
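Note: peak tail current of the secondary pulse compared with the same well before compound.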

For the test, the target named is human ether-à-go-go-related gene (hERG) potassium channel (human, UniProt Q12809). Description: primary screen, population patch clamp on CHO cells stably expressing hERG; higher = less effect of the substance.
Chain of human ether-à-go-go-related gene (hERG) potassium channel (Q12809 whole entry, looked up): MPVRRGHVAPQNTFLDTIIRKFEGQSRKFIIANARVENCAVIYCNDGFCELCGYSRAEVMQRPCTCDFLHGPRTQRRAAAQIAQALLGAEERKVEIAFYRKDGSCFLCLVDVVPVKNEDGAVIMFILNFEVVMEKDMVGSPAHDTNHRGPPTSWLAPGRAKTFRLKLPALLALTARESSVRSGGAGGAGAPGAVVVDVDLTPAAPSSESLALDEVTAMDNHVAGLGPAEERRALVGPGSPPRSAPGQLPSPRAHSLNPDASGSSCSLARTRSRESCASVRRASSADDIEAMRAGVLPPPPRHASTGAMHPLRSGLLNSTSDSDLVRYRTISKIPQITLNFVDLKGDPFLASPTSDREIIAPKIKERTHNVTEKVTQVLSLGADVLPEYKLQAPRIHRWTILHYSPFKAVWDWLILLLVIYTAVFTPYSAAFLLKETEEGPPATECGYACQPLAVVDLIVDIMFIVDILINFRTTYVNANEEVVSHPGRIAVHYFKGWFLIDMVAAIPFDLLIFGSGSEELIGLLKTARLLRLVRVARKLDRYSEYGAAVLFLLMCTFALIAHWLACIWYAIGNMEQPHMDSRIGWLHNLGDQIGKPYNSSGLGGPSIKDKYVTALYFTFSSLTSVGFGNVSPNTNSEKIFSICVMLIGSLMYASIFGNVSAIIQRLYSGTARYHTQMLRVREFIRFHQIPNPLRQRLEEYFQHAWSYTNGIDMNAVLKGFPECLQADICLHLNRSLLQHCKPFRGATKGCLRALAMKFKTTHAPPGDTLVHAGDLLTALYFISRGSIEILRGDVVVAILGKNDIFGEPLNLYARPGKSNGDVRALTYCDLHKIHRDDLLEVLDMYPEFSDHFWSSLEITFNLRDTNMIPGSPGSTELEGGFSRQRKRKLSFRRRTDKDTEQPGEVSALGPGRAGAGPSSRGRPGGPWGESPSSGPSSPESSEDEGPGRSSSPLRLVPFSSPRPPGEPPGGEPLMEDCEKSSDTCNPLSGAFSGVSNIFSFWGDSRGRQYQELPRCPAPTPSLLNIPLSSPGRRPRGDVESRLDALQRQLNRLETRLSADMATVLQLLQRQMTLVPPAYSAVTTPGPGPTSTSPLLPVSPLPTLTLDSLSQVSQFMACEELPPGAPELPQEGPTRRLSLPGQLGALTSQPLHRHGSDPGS
Consider `Oc1ccccc1-c1nc(NCC2CCCO2)c2ccccc2n1` (centres unmarked), for which the “hERG current change (%, negative = inhibition) at 10uM” value is 19%.

For `CCN1CCN(c2c(Cl)cccc2NC(=O)c2cc3ccccc3o2)CC1`, the “hERG current change (%, negative = inhibition) at 10uM” value stood at -23.4%.

As for `CC(/C=C/c1ccccc1)=N/NC(=O)c1cc([N+](=O)[O-])cc([N+](=O)[O-])c1`, the “hERG current change (%, negative = inhibition) at 10uM” value is listed as 8%.

As to `C=CCc1cc(OC)ccc1OCCN(C)Cc1ccccc1.O=C(O)C(=O)O`, the “hERG current change (%, negative = inhibition) at 10uM” value is reported as -16.6%.

Consider `CC(C)c1ccc(NC(=S)NCCc2c[nH]c3ccccc23)cc1`, for which the “hERG current change (%, negative = inhibition) at 10uM” value is 10.8%.

Regarding `Cc1cccc(NC(=S)N2CCCC2)c1`, the “hERG current change (%, negative = inhibition) at 10uM” value worked out at 11.1%.

Take `COc1ccc(CNC(=O)C(=O)NCc2cccnc2)cc1`: the “hERG current change (%, negative = inhibition) at 10uM” value is -6.16%.

Turning to `O=C(c1ccc(-n2c(SCc3cc(F)ccc3F)nc3ccccc3c2=O)cc1)N1CCOCC1`, the “hERG current change (%, negative = inhibition) at 10uM” value is given as 8.7%.

For the molecule `COc1ccc(NC(=O)c2cc(Cl)ccc2NC(=O)c2ccco2)c(OC)c1`, the “hERG current change (%, negative = inhibition) at 10uM” value is reported as -85.2%.

Consider `O=C(CN1CCCc2ccccc21)N/N=C/c1ccc(O)cc1O`, for which the “hERG current change (%, negative = inhibition) at 10uM” value is on record as -29.1%.

On to `Cc1ccc(C)c(N2CCN(C(=O)CCCOc3cc(=O)n(C)c4ccccc34)CC2)c1`, for which the “hERG current change (%, negative = inhibition) at 10uM” value is reported as -40.8%.

For `COc1ccc(C2SCC(=O)N2c2c(C)n(C)n(-c3ccccc3)c2=O)cc1OC` (centres unmarked), the “hERG current change (%, negative = inhibition) at 10uM” value was 13.6%.

For the molecule `CC1(C)CC2(CCO1)OC(=O)CC2C(=O)Nc1cccc2ccccc12` (centres unmarked), the “hERG current change (%, negative = inhibition) at 10uM” value is recorded as 12%.

In the case of `Cc1cc(Br)ccc1NC(=S)N1CCOCC1`, the “hERG current change (%, negative = inhibition) at 10uM” value came to 12.5%.

For `COc1ccccc1NC(=O)CC1CCCC1`, the “hERG current change (%, negative = inhibition) at 10uM” value is given as 15.4%.

Take `O=C(NNC(=O)c1csc(N2CCOCC2)n1)c1ccc(=O)[nH]c1`: the “hERG current change (%, negative = inhibition) at 10uM” value is listed as 6.26%.

Consider `Cc1n[nH]c(=O)c2c(NC(=O)CSc3nc4ccccc4c(=O)n3C(C)C)oc(C)c12`, for which the “hERG current change (%, negative = inhibition) at 10uM” value is on record as -27%.

Take `CCOC(=O)N1CCN(C(=O)C2CCN(S(=O)(=O)N3CCCC3)CC2)CC1`: the “hERG current change (%, negative = inhibition) at 10uM” value was 6.91%.

With `O=C(NC1CC2CCCC(C1)N2CC(=O)N1CCCc2ccccc21)C1CCCCC1` (centres unmarked), the “hERG current change (%, negative = inhibition) at 10uM” value is on record as -70.6%.

For `COc1cc(CC(=O)Nc2nc(C)cs2)cc(OC)c1OC`, the “hERG current change (%, negative = inhibition) at 10uM” value is listed as 5.84%.

Take `COc1cccc(CC2(CO)CCCN(Cc3[nH]c4ccc(C)cc4c3C)C2)c1` (centres unmarked): the “hERG current change (%, negative = inhibition) at 10uM” value is -74.7%.

Regarding `Cc1nn(CCC(=O)O)c(C)c1C`, the “hERG current change (%, negative = inhibition) at 10uM” value is on record as 5.72%.

Turning to `Cc1ccc(N(Cc2ccccc2)C(=O)c2ccc(Cl)c(S(=O)(=O)N3CCOCC3)c2)cc1`, the “hERG current change (%, negative = inhibition) at 10uM” value was -70.3%.

Consider `COc1cccc(CN2CCN(Cc3cc(OC)c(OC)cc3[N+](=O)[O-])CC2)c1.O=C(O)C(=O)O`, for which the “hERG current change (%, negative = inhibition) at 10uM” value is -46.3%.

Take `O=C1CCCc2c1cc(C(=O)NCc1ccco1)c(=O)n2-c1ccc(Cl)cc1`: the “hERG current change (%, negative = inhibition) at 10uM” value is -69.3%.

With `CCCN1C(=O)/C(=C/c2nc3ccccc3c(=O)[nH]2)c2ccccc21`, the “hERG current change (%, negative = inhibition) at 10uM” value is listed as 1.75%.
